# Screening results: PubChem, National Center for Advancing Translational Sciences (NCATS)
# Hits are enriched below; roughly 7.9% of the tested compounds scored in any of these assays.
# KB-3-1 cytotox: KB-3-1 parental cell cytotoxicity; KB-3-1 viability, CellTiter-Glo ATP luminescence, 72 h; Potency, µM (series often up to 46.1 µM), hits mostly cytotoxic; 1.4% of 400,000 active; AID 1347075; also: % is scaled to controls: 0 for no effect and ±100 for the full control effect; nearly all actives have a fitted effect of over 60% in size
#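 Here the drug-naive KB-3-1 line serves as comparator for MDR sub-line selectivity; cells received compound titrations, 72 h at 37 °C, then CellTiter-Glo readout.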
# HT1080NT lethal: kills 2HG-producing HT-1080-NT fibrosarcoma cells. HT-1080-NT fibrosarcoma viability, CellTiter-Glo ATP luminescence, 48 h. Potency, µM (top dose mostly 46.1 µM), for inactives: at the top dose activity, negative = less viability, actives largely listed as cytotoxic. 1.6% of 360,000 active. AID 686970;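 also: NT is the 2HG producing partner of a matched IDH1 knockdown line; 0% = DMSO-treated cells and -100% = media-only wells without cells; nearly all actives have a fitted effect of over 55% in size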
#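 A 48-hour cytotoxicity screen used HT-1080-NT cells plated 2 hours before compound delivery. ATP-based CellTiter-Glo luminescence measured viability, normalized to DMSO and no-cell controls.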
# SW480 rereplic: induces DNA re-replication in SW480 colon adenocarcinoma cells | 1.8% of 340,000 active | Potency, µM (top dose mostly 46.1 µM), inactives show at the highest dose re-replication activation, hits mostly activators | SW480 DNA re-replication, Hoechst DNA content imaging, 48 h; also: % of control where 0% means no effect; nearly all actives have a fitted effect of over 55% in size
#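 DNA re-replication was detected as more nuclei of elevated Hoechst intensity after 48 hr exposure to compound (23 nL pinned per well of 250 cells).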
# HT1080 IDH1KD tx: HT-1080 IDH1 knockdown cell toxicity (counter line); 2% of 360,000 active; HT-1080 IDH1 knockdown viability, ATP luminescence, 48 h; Potency, µM (series often up to 46.1 µM), for the others: at the top dose activity, negative = toxicity, actives largely listed as cytotoxic;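 also: 0% = DMSO wells and -100% = cell-free medium wells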
#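 Knockdown cells (IDH1KD HT-1080) received compounds 2 h after plating at 750 cells/well and were kept 48 h at 37 °C in 5% FBS RPMI. A CellTiter-Glo luminescence read gave % activity for curve fitting.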
# MCF10A rerep: induces DNA re-replication in MCF 10a normal breast cells | MCF 10A DNA re-replication, Hoechst nuclear intensity, 48 h | Potency, µM (highest dose often 46.1 µM), for inactives: at the highest dose activity, positive = re-replication, most hits filed as activators | 2.9% of 350,000 active | AID 624296; also: % of control where 0% means no effect; nearly all actives have a fitted effect of over 50% in size
# KB-V1 MDR tox: kills drug-selected multidrug resistant KB-V1 cells; AID 1347076; Potency, µM (highest dose often 46.1 µM), actives largely listed as cytotoxic; 3.4% of 400,000 active; KB-V1 MDR cells viability, CellTiter-Glo, 72 h; also: % is scaled to controls: 0 for no effect and ±100 for the full control effect; nearly all actives have a fitted effect of over 60% in size
#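 KB-V1 cells (P-gp-expressing MDR subline of KB-3-1) in phenol-red-free DMEM with 10% FBS were exposed to library compounds over a concentration series for 72 h at 37 degrees C. Viability read by CellTiter-Glo luminescence; concentration-effect curves fitted after normalization.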
# * hit, by the source's call; i = inactive; ? = inconclusive; . = no result shown; [ ] = dose if it differs, or a comment. Calls follow the shape of the dose curve; as a rule, active = well fitted curve in the direction sought with a large enough effect; inconclusive = small, poorly fitted or top-dose-only effect, or another doubt; inactive = no such curve, though single readings can be large; an effect the other way counts as inactive or inconclusive. Potency is read from the fitted curve at half-maximal effect.
SMILES,KB-3-1 cytotox,HT1080NT lethal,SW480 rereplic,HT1080 IDH1KD tx,MCF10A rerep,KB-V1 MDR tox
O=C(c1nc(-c2ccc(Cl)cc2)n2c1CCCCC2)N1CCN(c2ccccc2F)CC1,?,.,.,.,.,i
Cc1ccc(-c2c(C(=O)Nc3ccccc3F)oc(=O)c3ccccc23)cc1,i,.,.,.,.,i
CCSc1cnn(-c2ccccc2)c(=O)c1Cl,i,?,?,?,?,i
CCCCc1nn2c(=O)cc(COC(=O)c3ccccc3NC(=O)C3CCCCC3)nc2s1,i,.,.,.,.,i
CCC(=O)C1CCCN(C(=O)c2ccc3nc(-c4cccc(OC)c4)oc3c2)C1 (configuration not stated),i,-18%,8%,-10%,?,i
CC(=O)NC(C)(c1ccccc1)c1nc(-c2ccc(N(C)C)cc2)cs1 (configuration not stated),i,5%,.,?,.,i
CC(=O)N1C[C@H]2CON(C)[C@H]2C[C@H]1c1cccc(-c2cc(Cl)cc(Cl)c2)c1,i,-12%,.,-7%,.,i
Nc1nc(=S)[nH]c(N)c1N,i,.,.,.,.,i
Cc1ccc(C(=O)c2cn(Cc3ccccc3C)c3nc(C)ccc3c2=O)cc1,i,.,.,.,.,i
CCOC(=O)c1cc(-c2ccc(C)cc2)n(CCC(=O)NCc2ccccc2)c1C,i,.,.,.,.,i
O=S(=O)(c1ccc(Oc2ccc(Br)cc2)cc1)N1CCOCC1,i,-18%,-4%,-7%[9.24 µM],1%,12µM*
COc1cc(-c2cnc3c(NC=O)cc(-c4cccc(NC(C)=O)c4)cn23)cc(OC)c1OC,0.37µM*,?,.,?,.,i
CCOC(=O)C1CCN(C(=O)CCc2c(C)nc3cc(-c4ccccc4)nn3c2C)CC1,i,7%,-5%,-1%,?,i
Cc1ccc(-c2csc3ncnc(N4CCN(C(=O)c5ccco5)CC4)c23)cc1,i,?,6%,?,22%,21µM*
Cc1ccc(C)c(OCCn2c(CCNC(=O)C3CCCCC3)nc3ccccc32)c1,i,.,.,.,.,i
O=C(Nc1nnc(SCC(=O)N2CCCc3ccccc32)s1)c1cccc2ccccc12,i,-17%,-4%,-15%,-2%,i
Cc1ccc(-c2nn(-c3ccccc3)cc2/C=C(\C#N)c2cccc(C#N)c2)o1,i,0%,?,5%,?,i
N#Cc1ccc(N2Cc3ccccc3C2=NC(=O)c2cccnc2Cl)cc1,?,2%,3%,-3%,?,16µM*
O=C(Nc1ccc(Cl)cn1)c1cccc2c(Br)cccc12,12µM*,?,?,?,?,i
CCOC(=O)c1c(-c2ccc(F)cc2)csc1NC(=O)c1c(-c2ccccc2)noc1C,i,0%,?,?,?,?
COCCOC(=O)c1[nH]c2c(c1C)C(=O)CC(c1cccs1)C2 (configuration not stated),1.8µM*,?,2.6µM*,4.6µM*,?,1.5µM*
Cn1c(NCC2CCCCC2)nc2cc(-c3ccsc3)sc2c1=O,18µM*,19%,.,0%,.,i
O=S(=O)(Nc1ccc(N2CCCCC2)cc1)c1ccccc1,i,4%,20%,19%,11%,21µM*
CN(C)c1cccc(NC(=O)C2Cc3c(-c4cccnc4)ccnc3O2)c1 (configuration not stated),i,0%,.,1%,.,i
CCCOc1ccc(F)cc1-c1cc(C(=O)NCc2ccccc2OC)[nH]n1,i,-20%,.,0%,.,i
SMILES,KB-3-1 cytotox,HT1080NT lethal,SW480 rereplic,HT1080 IDH1KD tx,MCF10A rerep,KB-V1 MDR tox
Cc1cc(=O)n2[nH]c(-c3ccc(C(C)(C)C)cc3)cc2n1,?,?,9%,?,?,15µM*
CCc1ccc(N2C(=O)Cc3c2nc(N)c(C#N)c3N)cc1,i,7%,4%,-27%,7%,?
CN(C)c1nc(N)nc(CSc2ncc(Cl)cc2Cl)n1,i,-3%,4%,-1%,?,15µM*
CC(C)=CCC/C(C)=C/CC/C(C)=C/CCC1(C)CCc2cc(O)ccc2O1 (configuration not stated),.,5%,.,15%,.,.
CCOc1ccc(C(=O)c2cn(CC(=O)Nc3ccc4c(c3)OCCO4)c3ccc(OC)cc3c2=O)cc1,i,.,.,.,.,i
C=CCN1C(=O)C2C3CC(=O)C(c4ccccc43)C2C1=O (configuration not stated),i,7%,5.2µM*,2%,10%,i
Cc1cccc2cc(CN(C(=O)c3cccc(Cl)c3)c3ccccc3)c(=O)[nH]c12,i,.,.,.,.,i
Cc1ccc(S(=O)(=O)N(Cc2ccccc2)c2ccccc2C(=O)NCc2ccco2)cc1,i,11µM*,3%,3%[9.24 µM],?,i
c1ccc(-c2nnc3sc(CN4CCC5(CC4)OCCO5)cn23)cc1,i,-13%,-2%,-17%,-3%,21µM*
Nc1ccc(-c2nc3c(ccc4ccccc43)[nH]2)cc1,i,-1%,1%,5%,23µM*,i
CCOc1ccccc1CNC(=O)c1[nH]c2ccccc2c1Sc1ccccc1,i,.,.,.,.,?
NC(Cc1ccccc1)c1csc(Nc2ccc(C(=O)NCCCO)cn2)n1 (configuration not stated),i,-5%,.,15%,.,i
Cc1ccc(CN2CCSc3ccc(C(=O)N4CCN(c5ncccn5)CC4)cc32)cc1,21µM*,4%[9.24 µM],?,9%,?,21µM*
